Common to all, as to assay: PBM binding z-score (relative to random genomic background probes); higher = stronger binding; sequences stand for … in GC…GCGATTGACAGCGTAGAATGAAGG
In assay [1] the test system is RARb homodimer (NR concentration 270 nM). The method in brief:
(§1)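 Binding z-scores were set against random background probes. The data came from custom Agilent 4×180K protein-binding microarrays carrying double-stranded probes with 34-nt variable regions, incubated 1 h with ligand-free nuclear receptor dimers. Partner-specific antibodies detected binding, and scanned fluorescence was regression-normalized.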

For assay [2], the system named is RARg:RXRa (NR concentration 270 nM, RXRa partner concentration 90 nM). The method in brief: as §1
The subject of assay [3] is RARg homodimer (NR concentration 270 nM). The method in brief:
as §1

Assay [4] concerns RXRa DBDmut IVT, anti-RXR (DBD mutation: RXRa K156A/R161A, NR concentration 90 nM). The method in brief:
as §1

The test system of assay [5] is RXRa homodimer (NR concentration 180 nM). The method in brief: as §1
The subject of assay [6] is THRa:RXRa (NR concentration 90 nM, RXRa partner concentration 90 nM). In a few lines:
as §1

The test system of assay [7] is THRa homodimer (NR concentration 90 nM). In a few lines: as §1
In assay [8] the test system is VDR homodimer (NR concentration 270 nM). In a few lines:
as §1

As to CCTTACGGGTCACGAGGTGATAGCACGACGAGCG, the PBM binding z-score in assay [1] worked out at 3.52; in assay [2], 5.58; in assay [3] it was 5.46; in assay [4] it was 1.66; in assay [5] it was 6.44; in assay [6], 3.48. In addition, the values for the PBM binding z-score in assay [7] and in assay [8] were 0.888 and 1.15, respectively.

For the sequence AGAACGAGGGCACGCTGTGTTGATAGCAGAGTAG, the PBM binding z-score in assay [1] was found to be 1.05; in assay [2], 1.82; in assay [3], 2.12; in assay [4], 1.76; in assay [5] it was 1.23; in assay [6], 1.53. The PBM binding z-score was -0.0988 in assay [7] and 0.651 in assay [8].

As for GGAACGAGGGCAAAGTTGGTAGCATCTGTCGACG, the PBM binding z-score in assay [1] stood at 1.14; in assay [2], 1.46; in assay [3] it was 1.52; in assay [4], 2.47; in assay [5] it was 1.14; in assay [6], 1.09. Also, the PBM binding z-score in assay [7] was -0.0808; in assay [8], 1.46.

Turning to CGAACTAGGTCAATGACAGGACAGTGAATAGTAA, the PBM binding z-score in assay [1] was found to be 2.71; in assay [2], 4.32; in assay [3], 4.46; in assay [4], 1.49; in assay [5], 2.17; in assay [6] it was 2.62. For the same sequence, the PBM binding z-score stood at 0.35 in assay [7] and 0.409 in assay [8].

Regarding AATACAGGTTCATCGTAGGCCAGAGTACGCACAG, the PBM binding z-score in assay [1] is 1.46; in assay [2], 2.54; in assay [3] it was 1.39; in assay [4] it was 4.66; in assay [5], 3.17; in assay [6], 3.66. Also, the figures for the PBM binding z-score in assay [7] and in assay [8] were 0.0172 and 5.45, respectively.

Take AGTAAAAGTTCATCTAGGTAACGTAAGATATGCT: the PBM binding z-score in assay [1] came out at 3.63; in assay [2], 4.68; in assay [3], 5.23; in assay [4] it was 4.63; in assay [5] it was 3.77; in assay [6] it was 3.05. The PBM binding z-score in assay [7] turned out to be 0.0912; in assay [8], 4.83.

Take CCAGACAGGTGAAACGTAACTCAGTCTGGTACGC: the PBM binding z-score in assay [1] was 0.0638; in assay [2], 0.203; in assay [3], 0.432; in assay [4], 0.0553; in assay [5], 0.53; in assay [6], -0.118. In addition, the PBM binding z-score was -0.567 in assay [7] and -0.448 in assay [8].

As to TCGAGTACGTTACCAATGGGGCATTCAGCTTTCT, the PBM binding z-score in assay [1] is 0.0384; in assay [2], -0.336; in assay [3] it was -0.335; in assay [4], 3.13; in assay [5], -0.358; in assay [6], -0.315. Besides, the PBM binding z-score in assay [7] is -0.201; in assay [8] it was 1.2.

In the case of ATTTCTAGGTAAAGATAGTTCAGTGAATGCAAAT, the PBM binding z-score came out at 0.935 in assay [1]; 0.671 in assay [2]; 0.813 in assay [3]; 0.38 in assay [4]; 0.418 in assay [5]; 1.02 in assay [6]. In addition, the PBM binding z-score in assay [7] was 0.00694; in assay [8] it was 0.94.

Regarding TCAGATAGGTAAAAGGTGAAAGTCGGTGTGGTAA, the PBM binding z-score in assay [1] is 2.19; in assay [2] it was 1.89; in assay [3] it was 0.855; in assay [4], 1.85; in assay [5] it was 3.06; in assay [6] it was 1.76. Further, the PBM binding z-score in assay [7] worked out at 0.528; in assay [8], 0.262.

CTTGCTAGGTCAATGGTCAGCTAAAGCAGCTCGC: the PBM binding z-score in assay [1] amounted to 2.82; in assay [2] it was 3.48; in assay [3], 4.68; in assay [4], 1.61; in assay [5] it was 2.34; in assay [6], 2.13. Moreover, the figures for the PBM binding z-score in assay [7] and in assay [8] were 0.43 and -0.158, respectively.

In the case of GAGACAGGGTCAAGGCCAGAGTACGCGTATTGAT, the PBM binding z-score in assay [1] was determined as 3.45; in assay [2], 5.32; in assay [3], 5.34; in assay [4], 1.95; in assay [5] it was 6.25; in assay [6], 3.52. The figures for the PBM binding z-score in assay [7] and in assay [8] were 1.06 and 1.98, respectively.

Turning to CGTCGAAGGTCATAGGAGGTCAGTGAAGACAGAT, the PBM binding z-score was found to be 5.29 in assay [1]; 6.92 in assay [2]; 7.53 in assay [3]; 3 in assay [4]; 6.64 in assay [5]; 5.27 in assay [6]. In addition, the PBM binding z-score in assay [7] was 1.39; in assay [8], 3.45.

On to AGAACGAGAGCACGCTGAGTTGATAGCAGAGTAG, for which the PBM binding z-score in assay [1] was -1.13; in assay [2] it was -0.185; in assay [3], 0.0866; in assay [4], -0.192; in assay [5], -0.166; in assay [6], -0.571. For the same sequence, the PBM binding z-score is -1.24 in assay [7] and -0.355 in assay [8].

Turning to CCGACTGGGGCAAGGTTCCCATAACGCACAGCCA, the PBM binding z-score is 0.27 in assay [1]; 0.259 in assay [2]; 0.433 in assay [3]; -0.627 in assay [4]; 0.314 in assay [5]; -0.0449 in assay [6]. Also, the PBM binding z-score in assay [7] is -0.119; in assay [8], -0.153.

For the sequence CCTCCTGGGCCAAGGTCATTGATCAGTCAAAGCA, the PBM binding z-score in assay [1] was 3.38; in assay [2], 3.6; in assay [3], 3.13; in assay [4] it was 0.822; in assay [5], 3.1; in assay [6], 3.43. For the same sequence, the PBM binding z-score in assay [7] was determined as 2.34; in assay [8], 3.08.

On to AGAACGAAGGCACGCTGAGTTGATAGCAGAGTAG, for which the PBM binding z-score is -0.785 in assay [1]; -0.198 in assay [2]; 0.0507 in assay [3]; -0.345 in assay [4]; 0.0315 in assay [5]; -0.717 in assay [6]. Moreover, the figures for the PBM binding z-score in assay [7] and in assay [8] were -1.12 and -0.212, respectively.

For the origin of these results see the supplement of paper PMC6555819.
